Screens: PubChem BioAssay, several laboratories
NR3A LBD binder: modulates the human NR3A ligand-binding domain; NR3A LBD differential scanning fluorimetry, Tm shift; 0% = protein alone, 100% = glycine-bound protein; Tm shift relative to glycine control, % at 25 µM; 340,000 tested, 2.5% active; AID 1259313;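 active = melting temperature shift of at least 10% of the positive control shift, at one fixed dose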
NALP1 inh: inhibitors of NALP1 inflammasome in yeast. inhibition, % at 10 µM. S. cerevisiae NALP1/ASC/caspase-1 growth, X-gal OD620, 72 h. AID 2071. 280,000 tested, 0.61% active; in the data active = inhibition mostly above about 24%, no sharp cut-off; inactive = mostly below about 32%
dFosB activator: mouse delta FosB homodimer activation; purified delta FosB, TAMRA-CDK5 oligo fluorescence polarization; percent of positive-control signal above neutral wells; activation, % at 25 µM; 340,000 tested, 0.99% active; AID 493131;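 active = mean activation above about 17%, with every replicate also reaching it, limit read from the data, passing the limit was not always enough; inconclusive = only one of the two conditions met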
Target sequence (P13346 whole entry, looked up): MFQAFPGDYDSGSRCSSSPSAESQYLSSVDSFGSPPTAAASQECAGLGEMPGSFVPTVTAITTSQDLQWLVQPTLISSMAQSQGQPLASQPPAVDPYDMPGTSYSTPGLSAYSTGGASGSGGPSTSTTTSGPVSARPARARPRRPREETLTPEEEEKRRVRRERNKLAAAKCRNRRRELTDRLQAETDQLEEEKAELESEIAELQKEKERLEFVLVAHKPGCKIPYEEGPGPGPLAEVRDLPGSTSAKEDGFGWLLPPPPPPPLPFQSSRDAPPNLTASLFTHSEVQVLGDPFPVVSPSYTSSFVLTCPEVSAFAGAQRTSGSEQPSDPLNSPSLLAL
CR mimetic SO: yeast age-related superoxide inhibition as caloric restriction mimetic; S. cerevisiae aged cells, superoxide DHE fluorescence; active compounds read low; superoxide response (% of plate mean), % at 10 µM; 330,000 tested, 0.18% active;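 active = superoxide response under a set limit, about three screen SD below normal, cut at about 65% in these data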;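 note: yeast aged for seven days with compound at 30 °C before DHE staining; 100% = average MFI of all compound-treated wells on the plate with controls excluded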
UBC13 inh: human UBC13 polyubiquitination inhibition. P61088. UBC13 polyubiquitin chain formation, TR-FRET. inhibition, % at 20 µM. 330,000 tested, 0.47% active. AID 485273; in the data active = inhibition above about 45%, passing the limit was not always enough; inconclusive = no clear call, values can overlap the other calls
Target sequence (P61088 whole entry, looked up): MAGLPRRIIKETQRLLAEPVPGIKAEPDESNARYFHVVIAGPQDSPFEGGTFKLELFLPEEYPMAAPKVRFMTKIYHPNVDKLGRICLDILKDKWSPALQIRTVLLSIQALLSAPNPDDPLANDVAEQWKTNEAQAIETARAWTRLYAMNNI
Active calls of the source: *. Sampled rows, rich in hits. Any-hit rate of the full collection: about 4.3%.

Screening COc1ccccc1Cc1noc(COc2cccc(C)c2C)n1 returned NR3A LBD binder 22.5*, NALP1 inh 15.6, dFosB activator -3.2, CR mimetic SO 109.5 and UBC13 inh -16.4.
CCc1ccc(CNC(=O)C2CCN(S(=O)(=O)N3CCC4(CC3)OCCO4)CC2)cc1 was read as NR3A LBD binder 0.6, NALP1 inh 4.0, dFosB activator -3.1, CR mimetic SO 102.2 and UBC13 inh -3.4.
Screening CCOc1ccc(Br)cc1C1=CC(=O)C[C@H](c2ccc(OC)cc2)C1 returned NR3A LBD binder 15.7*, dFosB activator 0.3, CR mimetic SO 105.6 and UBC13 inh 8.6.
For Cc1cccc(C)c1C(OCCN(C)C)C1CCCCC1 (configuration not stated) the results were NR3A LBD binder -1.2, NALP1 inh 50.9*, dFosB activator 10.4, CR mimetic SO 94.1 and UBC13 inh 25.1.
`Cc1ccc(OCC(=O)Nc2sc3c(c2C#N)CC(C)(C)NC3(C)C)cc1` gave NR3A LBD binder 0.7, NALP1 inh 10.2, dFosB activator -7.9, CR mimetic SO 86.1 and UBC13 inh -2.1.
`O=C(NN1C(=O)/C(=C/c2ccc(O)cc2)SC1=S)c1cccc(O)c1` gave NR3A LBD binder 9.9, NALP1 inh 4.8, dFosB activator -1.6, CR mimetic SO 116.5 and UBC13 inh -81.4.
CCOC(=O)c1cc(S(=O)(=O)NC2CCC(C)CC2)cn1C (configuration not stated) was read as NR3A LBD binder -0.2, NALP1 inh -4.8, dFosB activator -1.2, CR mimetic SO 87.4 and UBC13 inh 8.7.
N#Cc1ccc(-c2cccnc2)nc1SCc1ccc(Cl)c(Cl)c1 was read as NR3A LBD binder 9.0, NALP1 inh 26.3 and dFosB activator 9.0.
CCN(CC)c1ccc(C=C2C(=O)OC(C)(C(C)(C)C)OC2=O)cc1 (configuration not stated) was read as NR3A LBD binder 2.4, dFosB activator 15.0, CR mimetic SO 82.5 and UBC13 inh -155.1.
Screening CSc1nc(N)nc2c1ncn2CC(=O)NCc1ccc2c(c1)OCO2 returned NR3A LBD binder -0.1, dFosB activator 20.2*, CR mimetic SO 101.8 and UBC13 inh -12.8.
`CN(C)S(=O)(=O)c1cccc(NC(=S)N/N=C/c2cc(Br)ccc2O)c1` gave NR3A LBD binder 11.7*, NALP1 inh 28.8, dFosB activator -6.8, CR mimetic SO 88.6 and UBC13 inh -4.6.
Screening COc1ccc(C(C[N+](=O)[O-])c2c(-c3ccccc3)cc3ccccn23)cc1OC (configuration not stated) returned NR3A LBD binder -0.3, NALP1 inh 8.3, dFosB activator 2.9, CR mimetic SO 100.8 and UBC13 inh -12.4.
Screening CCCCC1(C)OC(=O)C(=Cc2ccc(-c3ccc(Cl)c(C(=O)O)c3)o2)C(=O)O1 (configuration not stated) returned NR3A LBD binder 1.4, NALP1 inh 23.4, dFosB activator -12.7, CR mimetic SO 63.1* and UBC13 inh -11.0.
`COc1cccc(NC(=O)Cc2csc(NC(=O)Nc3ccccc3OC)n2)c1` gave NR3A LBD binder 29.0*, dFosB activator -0.7, CR mimetic SO 107.1 and UBC13 inh 10.1.
For Cc1ccc(O)c(NC(=O)c2cc(-c3ccc(F)cc3)on2)c1 the results were NR3A LBD binder 217.2*, NALP1 inh -5.5, dFosB activator 2.4, CR mimetic SO 98.4 and UBC13 inh -0.5.
COc1ccc(CCNC(=O)c2cccs2)cc1 was read as NR3A LBD binder 30.9*, NALP1 inh 16.1, dFosB activator -2.5, CR mimetic SO 107.7 and UBC13 inh -3.6.
Screening CCC(C)Nc1nc(Cl)nc(NCCOc2ccccc2)n1 (configuration not stated) returned NR3A LBD binder 13.4*, NALP1 inh 13.8, dFosB activator -7.3, CR mimetic SO 92.7 and UBC13 inh 8.5.
Screening O=C(N/N=C/c1ccc(Cl)cc1)C(=O)N1CCCCCC1 returned NR3A LBD binder -0.9, NALP1 inh 24.7*, dFosB activator -4.8, CR mimetic SO 93.3 and UBC13 inh 0.8.
CCOC(=O)c1ccc(Nc2nc(=O)c3cccnc3s2)cc1 was read as NR3A LBD binder -2.0, NALP1 inh -10.7, dFosB activator -6.6, CR mimetic SO 102.2 and UBC13 inh -14.3.
Cc1ccc(S(=O)(=O)N2CCN(C(=O)c3cc(S(=O)(=O)N4CCOCC4)c(Cl)cc3Cl)CC2)cc1 was read as NR3A LBD binder -19.6 and dFosB activator -4.7.
CCCCCCCCC[n+]1cccc2c3ccccc3ccc21 was read as NR3A LBD binder -0.9, NALP1 inh 24.6, dFosB activator 2.9, CR mimetic SO 108.5 and UBC13 inh 27.7.
Screening CCCNC(=O)CSc1nc(-c2cccs2)cc(C(F)(F)F)n1 returned NR3A LBD binder 0.2, NALP1 inh 1.7, dFosB activator 0.5, CR mimetic SO 92.5 and UBC13 inh -9.3.
Clc1nc(Nc2ccccc2)nc(Nc2ccccc2)n1 was read as NR3A LBD binder 18.1*, NALP1 inh 24.6, dFosB activator -4.6, CR mimetic SO 94.7 and UBC13 inh -7.5.
Screening CC(C)CC(=NNC(=O)c1ccncc1)c1cc(Cl)ccc1O returned NR3A LBD binder -5.6 and dFosB activator -3.0.
Screening CCCCOc1ccc(CONS(=O)(=O)c2ccc(NC(C)=O)cc2)cc1Cl returned NR3A LBD binder 28.1*, NALP1 inh 11.9, dFosB activator -17.6, CR mimetic SO 129.4 and UBC13 inh 6.7.
For O=C(N/N=C/c1ccc(Cl)cc1)Nc1ccccc1 the results were NR3A LBD binder 13.4*, NALP1 inh 11.3, dFosB activator 4.0, CR mimetic SO 106.9 and UBC13 inh 6.3.
`COC(=O)c1ccc(NC(=O)Nc2ccc([N+](=O)[O-])cc2)cc1` gave NR3A LBD binder 34.0*, NALP1 inh 31.9, dFosB activator 2.2, CR mimetic SO 116.1 and UBC13 inh -8.1.
`COc1ccc(-c2cn[nH]c2-c2ccc(OCc3ccc([N+](=O)[O-])cc3)cc2O)cc1` gave NR3A LBD binder 30.4*, NALP1 inh 20.5, dFosB activator -9.6, CR mimetic SO 103.7 and UBC13 inh 1.4.
COc1ccccc1N=C1SC(C(=O)Nc2cccc(Cl)c2Cl)C(N)=C1C(N)=O (configuration not stated) was read as NR3A LBD binder -0.4, NALP1 inh -8.4, dFosB activator -10.4, CR mimetic SO 113.9 and UBC13 inh -1.7.
For Cc1ccc(/C=N/NS(=O)(=O)c2ccccc2)o1 the results were NR3A LBD binder 21.3*, NALP1 inh 16.0, dFosB activator -5.8, CR mimetic SO 97.1 and UBC13 inh 5.4.
